Data taken from PubChem BioAssay AID861 (The Scripps Research Institute Molecular Screening Center, 2007).
In all, about 200,000 compounds went through this assay and about 360 (0.18%) were called active. This is one part of a sample in which actives are shown more often than they occur. A number with no mark means an inactive call. Rule as the data show it: active = inhibition above about 25%; inactive = the rest.

What follows are compounds tested against Toll-like receptor 4 (Homo sapiens) + Myeloid differentiation primary response protein MyD88 (Homo sapiens) (UniProt O00206+Q99836) (assay: inhibitors of TLR4-MyD88 association in cells, primary screen, cell-based, HeLa CL3-4, BLA complementation, FRET ratio (AID 861;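 also: 0% = vehicle and 100% = reference inhibitor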)). Conditions: HeLa CL3-4 TLR4/MyD88 BLA complementation, at 8.4 µM, hits give high values.
Chain of Toll-like receptor 4 (Homo sapiens) + Myeloid differentiation primary response protein MyD88 (Homo sapiens) (O00206 whole entry, looked up): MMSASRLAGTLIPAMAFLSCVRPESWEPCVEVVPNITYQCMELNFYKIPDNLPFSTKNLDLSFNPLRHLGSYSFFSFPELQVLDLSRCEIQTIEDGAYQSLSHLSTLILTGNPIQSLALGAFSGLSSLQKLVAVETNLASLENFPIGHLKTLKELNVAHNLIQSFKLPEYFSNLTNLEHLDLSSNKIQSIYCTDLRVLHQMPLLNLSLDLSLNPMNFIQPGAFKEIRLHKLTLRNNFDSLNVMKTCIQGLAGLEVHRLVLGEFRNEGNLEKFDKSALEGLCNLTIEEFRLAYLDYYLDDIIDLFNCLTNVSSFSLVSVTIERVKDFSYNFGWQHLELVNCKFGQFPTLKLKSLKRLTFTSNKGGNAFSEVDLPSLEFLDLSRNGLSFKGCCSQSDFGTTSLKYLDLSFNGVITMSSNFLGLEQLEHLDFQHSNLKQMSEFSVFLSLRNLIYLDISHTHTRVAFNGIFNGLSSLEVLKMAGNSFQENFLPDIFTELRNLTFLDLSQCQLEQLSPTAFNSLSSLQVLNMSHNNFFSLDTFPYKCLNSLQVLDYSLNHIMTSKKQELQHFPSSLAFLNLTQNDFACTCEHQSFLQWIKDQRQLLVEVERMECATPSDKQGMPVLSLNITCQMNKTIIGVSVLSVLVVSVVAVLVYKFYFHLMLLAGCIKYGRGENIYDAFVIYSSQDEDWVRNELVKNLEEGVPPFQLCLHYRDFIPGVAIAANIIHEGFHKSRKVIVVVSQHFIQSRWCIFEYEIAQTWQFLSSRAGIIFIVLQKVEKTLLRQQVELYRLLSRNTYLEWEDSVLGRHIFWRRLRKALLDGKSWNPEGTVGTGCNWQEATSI
Chain of Toll-like receptor 4 (Homo sapiens) + Myeloid differentiation primary response protein MyD88 (Homo sapiens) (Q99836 whole entry, looked up): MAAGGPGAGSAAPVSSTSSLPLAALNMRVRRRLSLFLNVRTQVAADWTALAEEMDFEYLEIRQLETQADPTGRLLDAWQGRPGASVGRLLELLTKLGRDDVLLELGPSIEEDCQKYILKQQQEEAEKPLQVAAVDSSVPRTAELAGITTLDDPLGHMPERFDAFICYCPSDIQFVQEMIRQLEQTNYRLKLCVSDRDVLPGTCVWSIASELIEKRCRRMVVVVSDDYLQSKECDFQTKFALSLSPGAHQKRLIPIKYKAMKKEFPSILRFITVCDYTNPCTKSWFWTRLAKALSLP
Work on `O=C(NNC(=S)Nc1ccccc1)c1cccc(S(=O)(=O)N2CCOCC2)c1` yielded an inhibition of -2.25%.
Compound `CC(=O)Nc1ccc(C(=O)CSc2nc3ccc(C)cc3[nH]2)cc1` has an inhibition of 5.15%.
Compound `O=C(Nc1ccccc1Cc1ccccc1)c1ccc2c(c1)SC1=NS(=O)(=O)CCN12` has an inhibition of 14.2%.
For `Cc1ccc(Oc2cc(NC(=O)CCCn3nc(C)c([N+](=O)[O-])c3C)cc([N+](=O)[O-])c2)cc1`, the inhibition was -10.9%.
With `C=C1c2cc(CC)ccc2NC(=O)N1c1ccc(C)cc1` the inhibition was 1.66%.
Work on `Cn1cnnc1SCC(=O)Nc1ccc(N2CCOCC2)cc1` yielded an inhibition of -8.28%.
`Cc1nnc(SCC(=O)N2c3ccccc3C(C)(c3ccc(Cl)cc3)CC2(C)C)s1` (stereo unspecified) gave an inhibition of -17.2%.
Work on `O=C1Nc2ccccc2C12Nc1ccccc1S2` (stereo unspecified) yielded an inhibition of -1.86%.
`COCCCNC(=O)C1CCC(CNS(=O)(=O)c2ccc(OC)cc2)CC1` (stereo unspecified) gave an inhibition of 3.23%.
Work on `Cc1ccc(OCc2nnc(SC3CCc4ccccc4C3=O)n2C)cc1` (stereo unspecified) yielded an inhibition of -13.3%.
With `CCOC(=O)C1=C(CC)Nc2ccccc2N=C1N` the inhibition was -10.4%.
`CSC(=S)N/N=C/c1c[nH]c2ccccc12` showed an inhibition of -16.8%.
`N/C(=N/O)c1cccn1Cc1ccccc1[N+](=O)[O-]` showed an inhibition of -3.45%.
`C=CCN1C(=O)C(O)(CC(=O)c2ccccn2)c2ccccc21` (stereo unspecified) gave an inhibition of 0.55%.
`Cc1cc(C)n(CCNCc2c(C(=O)N3C[C@@H](C)O[C@@H](C)C3)nc3ccc(Cl)cn23)n1` showed an inhibition of -4.55%.
Compound `CC1=NN(c2cccc(Cl)c2)C(=O)C12CC(C)=C(C)CS2` (stereo unspecified) has an inhibition of 2.14%.
Compound `CCCn1nnc(NC(=O)COc2ccc(CC)cc2)n1` has an inhibition of 9.27%.
`O=C(CNC1CCCCC1)NCC1(c2ccccc2)CCCC1` showed an inhibition of -4.02%.
With `Fc1cccc2ncnc(OCc3ccccc3)c12` the inhibition was -8.75%.
`CC(=O)NCCc1nc2cc(NC(=O)c3ccccc3)ccc2n1C` gave an inhibition of -9.04%.
`C=C(C)C1CC=C(C)/C(=N\NC(=O)CNc2ccccc2OC)C1` (stereo unspecified) showed an inhibition of 3.79%.
`Cc1nc(N2CCN(c3ncccn3)CC2)c2oc3ccccc3c2n1` was tested, and the inhibition was 7.8%.
In the case of `CCOC(=O)Cc1csc(NC(=O)CSc2ccc(Br)cc2)n1`, the inhibition was -6.41%.
`COc1cccc(C(=O)Nc2cc3c(cc2Br)OCCCO3)c1` gave an inhibition of 5.11%.
Work on `COCCCNC(=S)NNC(=O)C(O)(c1ccccc1)c1ccccc1` yielded an inhibition of 1.88%.
Work on `COc1ccc(NC(=S)NCC2CCN(c3ccc(OC)cc3)C2)cc1` (stereo unspecified) yielded an inhibition of -0.81%.
`CCN(CC)c1ccc2c(Nc3ccccc3)c(C=O)c(=O)oc2c1` was tested, and the inhibition was 6.79%.
For `O=C(/C=C/c1ccc(N2CCOCC2)cc1)c1ccccc1`, the inhibition was 27.9% (active).
`Cc1cc(C)c[n+](-c2nc3ccccc3nc2[N-]S(=O)(=O)c2cccs2)c1` gave an inhibition of -9.34%.
With `O=C(c1ccc(F)cc1)c1cn(Cc2ccc(F)cc2)c2cc3c(cc2c1=O)OCCO3` the inhibition was -6.89%.
Work on `Cc1cc(/C=N/NC(=O)CC2(C)OCCO2)c(C)n1-c1ccc(Cl)c(Cl)c1` yielded an inhibition of -8.27%.
`CCOc1cccc(/C=C/c2ccc3ccccc3n2)c1OC(C)=O` was tested, and the inhibition was 8.04%.
`CN(C)CCCCCN(C)Cc1cc2ccccc2o1` gave an inhibition of 6.13%.
`O=C(c1ccc(Cl)cc1)c1cnc(Nc2ccccc2)s1` was tested, and the inhibition was 25.8% (active).
`CCN1CCC2(CCN(Cc3cn[nH]c3-c3ccc(OC)c(F)c3)C2)C1` (stereo unspecified) was tested, and the inhibition was -1.36%.
`COc1cccc(OC)c1C(=O)NC(=S)Nc1ccc(N2CCOCC2)c(Cl)c1` showed an inhibition of -0.95%.
`CC(CC(=O)O)C(=O)c1ccc(Cl)c([N+](=O)[O-])c1` (stereo unspecified) showed an inhibition of 1.72%.
For `O=C(OCC(=O)c1c[nH]c2ccccc12)c1cccc(O)c1`, the inhibition was -10%.
Compound `COc1cc(/C=N/O)ccc1OCc1ccc([N+](=O)[O-])cc1` has an inhibition of -3.68%.
Compound `O=C1CC(c2ccccc2)=NN1c1ccc([N+](=O)[O-])cc1` has an inhibition of 7.06%.
Work on `CCOc1ccc(NC(=O)CN(C)CC(=O)NC(C)c2ccccc2)cc1OCC` (stereo unspecified) yielded an inhibition of -3.92%.
Compound `O=C(O)c1ccc2c(c1)C(=O)N(c1ccc(/C=C/C(=O)c3ccccc3)cc1)C2=O` has an inhibition of -0.8%.
Work on `O=C(/C=C/c1ccc(F)cc1)NCCNC(=O)/C=C/c1ccc(F)cc1` yielded an inhibition of -2.71%.
`Cn1cccc1C(C#N)c1ccccc1C#N` (stereo unspecified) showed an inhibition of 2.41%.
For `Cc1cccc(C(=O)Nc2ccccc2C(=O)NCc2cccnc2)c1`, the inhibition was -0.85%.
For `COc1ccc(Cc2nnc(N/N=C/c3ccccc3O)[nH]c2=O)cc1OC`, the inhibition was -8.91%.
In the case of `O=C(Nc1ccc(Br)cn1)c1ccc([N+](=O)[O-])cc1Cl`, the inhibition was 0.87%.
With `COC(=O)c1cc(C)sc1NC(=O)CC1Nc2ccccc2NC1=O` (stereo unspecified) the inhibition was 5%.
`CCn1cc(-c2cc(C(=O)O)on2)c(C)n1` showed an inhibition of 1.59%.
Compound `CCCCCCOc1ccc(OC(=O)c2cccnc2)cc1` has an inhibition of -5.46%.
`COC(=O)Cc1nc2ccccc2[nH]1` gave an inhibition of 9.21%.
In the case of `CC(=O)Nc1ccc(CN2CCN(Cc3ccc(F)c(F)c3)C(CCO)C2)cc1` (stereo unspecified), the inhibition was -0.85%.
Compound `O=C(COC(=O)Cc1ccc(F)cc1)Nc1cc(S(=O)(=O)N2CCOCC2)ccc1N1CCCC1` has an inhibition of -6.48%.
With `COc1cccc(OC)c1C(=O)Nc1ccc(Cc2ccncc2)cc1` the inhibition was 13.9%.
With `Cc1nn(C)c(C)c1CN(C(=O)CCc1nnc(Cc2c[nH]c3ccccc23)o1)C(C)C` the inhibition was -4.71%.
With `O=C(CCN1C(=O)c2ccncc2C1=O)Nc1cc(F)ccc1F` the inhibition was 1.62%.
For `Cc1nn(Cc2ccc(Cl)cc2)c(Cl)c1/C=N/NC(=O)CNc1ccccc1F`, the inhibition was -10.4%.
`CC(=O)c1ccc(N=C2SCCCN2C(=O)C2CCCCC2)cc1` was tested, and the inhibition was 0.78%.
`Cc1cccc(COc2ccccc2/C=N/Nc2ccc([N+](=O)[O-])cc2)c1` was tested, and the inhibition was 28.7% (active).
In the case of `CCNC(=O)N1c2ccccc2Sc2ccccc21`, the inhibition was 7.55%.
`CC12CN(NC(=O)c3ccc(Cl)cc3)C3(C#N)CC1CCC23C` (stereo unspecified) gave an inhibition of 1.1%.
